Among all 11,000 compounds or so, about 310 (2.8%) were called active. Rule as the data show it: active = activity change below about -85%; inactive = the rest. Shown is part of a subset that was picked to be rich in actives.
Each molecule was assayed on intestinal alkaline phosphatase [Mus musculus] (assay: mouse intestinal phosphatase enzyme activation – biochemical, luminescence, single concentration, confirmation (AID 434970)). Settings: purified mouse IAP, CDP-Star luminescence, 30 min, at 10 µM; activation factor: measured here: IAP activation factor, stronger effect = higher value; activity change, negative = activation: stronger effect = lower value.

Row | SMILES | activation factor | activity change, negative = activation
1 | COc1ccc(S(=O)(=O)c2ccc(O)cc2)cc1 | 0.992 | 0.8% (inactive)
2 | COc1ccc(/C=N/NC(=O)c2cc(-c3ccccc3OC)nc3ccccc23)cc1COC(C)=O | 0.929 | 7.05% (inactive)
3 | CNC[C@H]1Oc2ccc(NC(=O)Nc3ccc4c(c3)OCO4)cc2C(=O)N([C@H](C)CO)C[C@@H]1C | 1.48 | -47.9% (inactive)
4 | O=C(Nc1cccc(-c2cccc(Cl)c2)c1)C1CCN(CC2CCOC2)CC1 (stereo unspecified) | 2.32 | -132% (active)
5 | Cc1ccc(S(=O)(=O)Nc2ccc(O)c(Sc3ncn[nH]3)c2)cc1 | 0.349 | 65.1% (inactive)
6 | CCN(CC(=O)NCc1ccc(F)cc1)Cc1nc2ccccc2c(=O)[nH]1 | 1.14 | -14.2% (inactive)
7 | Cc1ccc(NC(=O)CNc2ccc(OC(C)C)cc2)cc1 | 0.9 | 10% (inactive)
8 | Cc1oc(S(=O)(=O)N2CCCCC2)cc1NC(=O)Nc1ccc(Cl)cc1 | 1.42 | -41.8% (inactive)
9 | O=C(Nc1ccc(C(=O)N2CCCCC2)cc1)Nc1cccc(Cl)c1 | 2.39 | -139% (active)
10 | C[C@]12c3[nH]c4ccc(Cl)cc4c3CCN1C(=O)[C@@H](CC(=O)NCc1cccc(C(F)(F)F)c1)C[C@@H]2C(=O)N1CCCCC1 | 1.26 | -26.2% (inactive)
11 | O=C(CCS(=O)(=O)c1cccc2nonc12)NC1CCCCCC1 | 1.11 | -10.6% (inactive)
12 | CCOC(=O)c1c(C)[nH]c(C(=O)COC(=O)C2CC(=O)N(Cc3ccccc3)C2)c1C (stereo unspecified) | 0.964 | 3.55% (inactive)
13 | CC(C)(C)N(C(=O)Cn1nnc(-c2ccc(F)cc2)n1)C(C(=O)NC1CCCC1)c1ccncc1 (stereo unspecified) | 0.935 | 6.5% (inactive)
14 | O=C(Nc1ccc(Cl)c(C(F)(F)F)c1)NC1CC2CCCC(C1)N2Cc1ccccc1 (stereo unspecified) | 7.69 | -669% (active)
15 | CN(C(=O)C1CCOC1)c1nnc(-c2ccncc2)s1 (stereo unspecified) | 0.913 | 8.65% (inactive)
16 | COc1ccc(C2/C=C\CC(NS(=O)(=O)c3ccc(C)cc3)CC(=O)N2Cc2ccccc2F)cc1 (stereo unspecified) | 1.18 | -17.7% (inactive)
17 | C=CCNc1nc(-c2sc(NC(C)=O)nc2C)cs1 | 0.932 | 6.75% (inactive)
18 | COc1ccccc1[C@H]1C(c2ccc(F)cc2)=NN(c2ccccc2)[C@@H]1CO | 1.49 | -48.9% (inactive)
19 | C[C@@H]1CN([C@@H](C)CO)C(=O)c2cc(NC(=O)Nc3ccc4c(c3)OCO4)ccc2O[C@H]1CN(C)S(=O)(=O)c1ccc(F)cc1 | 1.65 | -64.8% (inactive)
20 | O=C(O)Cn1c(SCc2cccc3ccccc23)nc2ccccc21 | 1.09 | -9.2% (inactive)
21 | COc1ccc(-c2noc(CCCC(=O)NCCc3ccccc3)n2)cc1OC | 0.998 | 0.25% (inactive)
22 | COc1ccc(Cl)cc1C(=O)NCc1cnn(C)c1C | 0.932 | 6.75% (inactive)
23 | Cc1ccc(-c2noc(CN3CCC(C(N)=O)CC3)n2)cc1 | 0.997 | 0.25% (inactive)
24 | CCn1nc(C)c(CN2CCC(C(=O)Nc3cccc(-c4cccc(F)c4)c3)CC2)c1C | 3.08 | -208% (active)
25 | C[C@H](CO)N1C[C@H](C)[C@@H](CN(C)S(=O)(=O)c2ccccc2)Oc2ccc(NC(=O)NC3CCCCC3)cc2C1=O | 2.79 | -179% (active)
26 | CCC1CCCCN1CCCNC(=O)c1ccc2c(=O)n(Cc3ccc(OC)cc3)c(=O)[nH]c2c1 (stereo unspecified) | 0.925 | 7.5% (inactive)

Row | SMILES | activation factor | activity change, negative = activation
27 | Cc1ccc(NC(=O)N/C=C/c2ccc(Cl)cc2)cc1 | 1.09 | -9.1% (inactive)
28 | COc1cccc(NC(=O)Nc2cc(NC(=O)Nc3cccc(OC)c3)c(C)nc2C)c1 | 1.65 | -65.3% (inactive)
29 | CCCCNC(=O)C(C1CCCCC1)N(CCN(C)C)C(=O)CCCN1C(=O)NC(c2ccc(-c3ccccc3)cc2)C(C(=O)OCc2ccccc2)=C1C (stereo unspecified) | 2.49 | -148% (active)
30 | COc1ccc2[nH]c3c(N4CC(C)OC(C)C4)ncnc3c2c1 (stereo unspecified) | 1.17 | -17.4% (inactive)
31 | S=C(NCc1ccccc1)Nc1cccc(Cl)c1 | 1.4 | -40.5% (inactive)
32 | CN(CC(=O)NC(c1ccccc1)c1ccccc1)Cc1nc2ccccc2c(=O)[nH]1 | 2.71 | -171% (active)
33 | COc1ccc(C(=O)OC(C(=O)c2ccccc2)c2ccccc2)cc1 (stereo unspecified) | 0.982 | 1.8% (inactive)
34 | CN1CC2([N+](=O)[O-])CC=C(Oc3ccccc3)C([N+](=O)[O-])(C1)C2 (stereo unspecified) | 0.919 | 8.05% (inactive)
35 | Cc1ccc(OCCCC(=O)Nc2nncs2)cc1 | 1 | -0.3% (inactive)
36 | C1CN(c2nc3nonc3n3nnnc23)CCO1 | 0.972 | 2.75% (inactive)
37 | O=C(NCC1CCN(c2ccc(S(=O)(=O)N3CCOCC3)cc2)CC1)Nc1ccccc1 | 1.77 | -77.3% (inactive)
38 | COc1ccc(S(=O)(=O)N(C)C[C@H]2Oc3ccc(NC(=O)Nc4ccc5c(c4)OCO5)cc3C(=O)N([C@H](C)CO)C[C@@H]2C)cc1 | 1.86 | -86.1% (inactive)
39 | Fc1cc(NC(=S)NCc2ccc(CNC(=S)Nc3ccc(Cl)c(F)c3)cc2)ccc1Cl | 1.44 | -44.1% (inactive)
40 | CCc1ccccc1NC(=S)NC1CC2CCCC(C1)N2Cc1cccs1 (stereo unspecified) | 1.01 | -0.9% (inactive)
41 | O=S(=O)(N[C@H](CO)c1ccccc1)c1ccc(Br)cc1F | 1.03 | -2.75% (inactive)
42 | CC1C(C)C(O)(c2ccccc2)CCN1C (stereo unspecified) | 0.956 | 4.35% (inactive)
43 | Cc1occc1-c1nnc(SCC(=O)Nc2ccc3c(c2)OCO3)n1CC1CCCO1 (stereo unspecified) | 0.919 | 8.1% (inactive)
44 | O=C(CSc1nc2cccnc2n1Cc1ccccc1)N1CCCC1 | 1.07 | -7.2% (inactive)
45 | C[C@H](CO)N1C[C@H](C)[C@@H](CN(C)S(=O)(=O)c2cccs2)Oc2ccc(NC(=O)NC3CCCCC3)cc2C1=O | 2.6 | -160% (active)
46 | COc1ccc(C2=NOC(Cn3nc(-c4ccccc4)cc3C(=O)NCc3cccs3)C2)cc1 (stereo unspecified) | 1.82 | -81.5% (inactive)
47 | C#CCOCCOCCOCCNc1nc(N2CCN(C(=O)CCCCCCCCCCNC(=O)[C@H](CCCCN)n3cc(C)nn3)CC2)nc(N2CCN(C(=O)CCCCCCCCCCNC(=O)[C@H](CCCN=C(N)N)n3cc(C[C@@H](C)CC)nn3)CC2)n1 | 3.95 | -295% (active)
48 | CCCCNS(=O)(=O)CCNCCc1ccccc1 | 1.1 | -10.1% (inactive)
49 | Cn1c(COc2ccc3ccccc3c2)nnc1SCC(=O)O | 0.952 | 4.85% (inactive)
50 | COC(=O)c1ccc(NC(=O)Nc2ccc(C)cc2)cc1 | 2.15 | -115% (active)
51 | COC(=O)C[C@H](NC(=O)Cn1cnc2c(NCc3ccccc3)ncnc21)C(=O)OC | 0.97 | 2.95% (inactive)
52 | CCOc1ccc(C2N(c3cc(C)on3)C(=O)C3CCCN32)cc1OC (stereo unspecified) | 1.05 | -5.3% (inactive)

Row | SMILES | activation factor | activity change, negative = activation
53 | C#CCOCCOCCOCCNc1nc(N2CCN(C(=O)CCCCCCCCCCNC(=O)[C@@H](CCSC)n3cc(CCO)nn3)CC2)nc(N2CCN(C(=O)CCCCCCCCCCNC(=O)[C@H](CCSC)n3cc(CCO)nn3)CC2)n1 | 1.78 | -77.9% (inactive)
54 | COc1ccc2[nH]c3c(c2c1)CCN1C(=O)C(CC(=O)NCc2cccc(C(F)(F)F)c2)C[C@H](C(=O)N2CCOCC2)[C@@]31C (stereo partly specified) | 1.08 | -8.45% (inactive)
55 | Cc1ccc2c(c1)c(C)c(C)n2CC(O)CN1CCOCC1 (stereo unspecified) | 0.95 | 5% (inactive)
56 | C1=C[C@H]2CC[C@@H]1N(c1ccccc1)O2 | 0.976 | 2.4% (inactive)
57 | Cc1ccc(SCc2nc3ccccc3n2CC(=O)Nc2ccccc2)cc1 | 1.56 | -56% (inactive)
58 | O=C(Nc1cccc(S(=O)(=O)N2CCCCC2)c1)Nc1ccc(Cl)cc1Cl | 4.41 | -341% (active)
59 | CCOC(=O)CN1C(=O)/C(=C2\SC(=S)N(NC(=O)c3cccnc3)C2=O)c2ccccc21 | 0.472 | 52.8% (inactive)
60 | OC[C@@H]1[C@@H](c2ccccc2)C(c2cccc(Cl)c2)=NN1c1ccccc1 | 2.28 | -128% (active)
61 | COc1ccccc1NS(=O)(=O)c1cc(NC(=O)Nc2cccc(C)c2)ccc1N1CCCCC1 | 3.78 | -278% (active)
62 | CCCn1ncc(CN2CCC(C(=O)Nc3cccc(-c4cccc(F)c4)c3)CC2)c1C | 5.28 | -428% (active)
63 | O=C(CCN1C(=O)c2ccccc2C1=O)NC(=S)Nc1cccc(Cl)c1 | 0.956 | 4.4% (inactive)
64 | CC(=O)NCC(=O)N(c1c(C)n(C)n(-c2ccccc2)c1=O)C1(C(=O)NC2CCCC2)CCCCC1 | 0.98 | 2.05% (inactive)
65 | O=C(NCC1CCN(Cc2cccc(Cl)c2)CC1)Nc1ccc(Cl)cc1 | 1.9 | -89.5% (inactive)
66 | CCOc1ccc(NC(=O)CN(C)CC(=O)NC2CCCc3ccccc32)cc1OCC (stereo unspecified) | 1.1 | -9.8% (inactive)
67 | COc1cc(/C=N/NC(N)=O)cc(Br)c1OCc1ccccc1C | 0.961 | 3.9% (inactive)
68 | OC[C@@H]1[C@@H](c2ccc(Cl)cc2)C(c2ccc(F)cc2)=NN1c1ccccc1 | 1.79 | -79% (inactive)
69 | Cc1ccc(NC(=O)C2CCN(S(=O)(=O)c3ccc4c(c3)NC(=O)C(C)S4)CC2)cc1Cl (stereo unspecified) | 1.71 | -71.1% (inactive)
70 | CCOC(=O)c1c(NC(=O)CSc2nnc(CNc3ccc(F)cc3)o2)sc(C(C)=O)c1C | 0.797 | 20.2% (inactive)
71 | COc1ccc(C2CC(c3cccc(Cl)c3)=NN2c2ccc(S(N)(=O)=O)cc2)cc1 (stereo unspecified) | 1.79 | -78.7% (inactive)
72 | CCN(CC)c1ccc(S(=O)(=O)N2CCOCC2)cc1NC(=O)Nc1ccccc1 | 2.53 | -153% (active)
73 | CSCC[C@H](N)C(=O)NC[C@H]1O[C@@H](n2cnc3c(N)ncnc32)[C@H](O)[C@@H]1O | 0.994 | 0.55% (inactive)
74 | CC(=O)c1ccc(NC(=O)N2CCN(c3cccc(Cl)c3)CC2)cc1 | 1.08 | -7.6% (inactive)
75 | S=C(NCc1ccc(Cl)cc1Cl)NC1CCCCC1 | 1.93 | -93% (active)
76 | Cc1cccc(CN2CCC(CNC(=O)Nc3ccc(F)c(Cl)c3)CC2)c1 | 2.15 | -115% (active)
77 | C[C@@H]1CN([C@@H](C)CO)C(=O)c2cccc(NC(=O)Nc3ccc(F)cc3)c2O[C@@H]1CN(C)Cc1ccc(Oc2ccccc2)cc1 | 2.17 | -117% (active)
78 | CC(C)NC(=O)N(C)C[C@H]1Oc2ccc(NC(=O)Nc3ccc(C(F)(F)F)cc3)cc2C(=O)N([C@H](C)CO)C[C@@H]1C | 1.96 | -96.3% (inactive)

Reference: PubChem BioAssay AID434970 (Sanford-Burnham Center for Chemical Genomics, 2010)
